In general, inhibition refers to the change of the read-out against control, counted positive when it falls.

The structures appear in SMILES notation. Out of some 62,000 compounds screened, about 95 (0.2%) were called active.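 How the source made its calls: active means inhibition above 20% in each of the two mixture wells holding the compound; inactive means inhibition of 20% or less in either well.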 Shown is part of a subset that was picked to be rich in actives.

The assay deals with Cathepsin G (Homo sapiens) (UniProt P08311). The assay is described as follows: blockers of neutrophil cathepsin G protease – biochemical, pooled compound mixtures, AMC fluorescence, primary screen (AID 581).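 Further: 0% = enzyme control without mixture and 100% = blank lacking enzyme.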 Particulars: purified enzyme, AMC-tetrapeptide fluorescence, active compounds read high, screened at 5 µM (by protocol).
Sequence of Cathepsin G (Homo sapiens) (P08311 21-244 limits assumed): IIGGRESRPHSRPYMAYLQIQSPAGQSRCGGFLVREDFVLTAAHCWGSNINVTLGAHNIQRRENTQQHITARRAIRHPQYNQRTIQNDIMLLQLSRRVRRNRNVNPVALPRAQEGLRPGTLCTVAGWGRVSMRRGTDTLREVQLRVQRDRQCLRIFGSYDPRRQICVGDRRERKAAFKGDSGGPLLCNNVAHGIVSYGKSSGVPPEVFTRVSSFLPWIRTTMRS
As for `O=C(Cn1nc(Cc2cccnc2)c2ccccc2c1=O)NCC1COc2ccccc2O1` (stereo not drawn), the inhibition is 8.5% (inactive).

As to `COc1ccc2nc(N3CCCC(O)C3)c(C#N)cc2c1` (stereo not drawn), the inhibition was 7.5% (inactive). In the case of `CCCN1CCN(C(=O)Cn2ncc3ccccc32)CC1`, the inhibition was -11.9% (inactive). For `CCOC(=O)c1csc(NC(=O)c2ccc(S(=O)(=O)N3CCCC3)cc2)n1`, the inhibition is -0.28% (inactive).

Take `O=C(CSc1nnc(-c2ccoc2)o1)N1CCOCC1`: the inhibition is 1.64% (inactive). The same measure for `Cc1c(C(=O)OCC(=O)N(CCC#N)c2ccccc2)oc2c1ccc1ccccc12`: 10.9% (inactive); for `O=c1nc(N2CCOCC2)nc2n1CCO2`: 1.08% (inactive). Regarding `COC(=O)Nc1c(C)n(C)n(-c2ccccc2)c1=O`, the inhibition is 11.2% (inactive). As for `COCCNC(=O)C(C#N)c1nc2ccccc2nc1N1CCN(Cc2ccc3c(c2)OCO3)CC1` (stereo not drawn), the inhibition is 8.39% (inactive). To `CN(C)/C=C1/Nc2ccccc2C1=O` belongs -0.82% (inactive); to `COc1ccc2c(c1OC)C(=O)N(c1ncn[nH]1)C2`, -3.84% (inactive); to `COCCn1c(SCC(=O)Nc2cc(Cl)ccc2OC)nc2c(c1=O)SC(C)C2` (stereo not drawn), 9.03% (inactive). Regarding `COc1ccc(OC)c(C(=O)c2coc3ccc(OC)cc23)c1`, the inhibition is -10.9% (inactive). Consider `COc1ccc(-n2c(SCC(=O)OC(C)C)nnc2-c2ccccn2)cc1`, for which the inhibition is 7.94% (inactive).

For the compound `C1=C(N2CCOCC2)/C(=C/c2nc3ccccc3[nH]2)CC1`, the inhibition is 12.8% (inactive).

In the case of `CCN(CC(=O)Nc1ccc2c(c1)OCCO2)Cc1cc(=O)oc2cc(C)c(C)cc12`, the inhibition was 1.52% (inactive).

Consider `c1cc(-n2cnnn2)ccc1NC1=NCCC1`, for which the inhibition is -2.07% (inactive). For `COc1ccc(S(=O)(=O)NC2(C(F)(F)F)N=C3SCCN3C2=O)cc1` (stereo not drawn), the inhibition is 11.4% (inactive).

Turning to `COc1ccc(C(=O)n2nc(-c3ccc(C)cc3)nc2N)cc1OC`, the inhibition was 44% (active). In the case of `O=C(COc1ccccc1Cl)Nn1cnnc1`, the inhibition was 3.79% (inactive). The same measure for `CCC(C)n1[nH]c(=O)cc1N` (stereo not drawn): 0.53% (inactive); for `C/C(N)=C(\C#N)C(=O)NCCc1ccccn1`: 2.5% (inactive).

`Cc1cc(Br)ccc1NC(=O)C1CCCO1` (stereo not drawn): the inhibition was 9.61% (inactive). For the compound `O=C1CCc2cc(S(=O)(=O)N3CCC(C(=O)NCc4ccccc4Cl)CC3)ccc2N1`, the inhibition is 11% (inactive). For the compound `N#Cc1c(/N=C/N2CCCC2)oc(-c2ccccc2)c1-c1ccccc1`, the inhibition was 9.67% (inactive). For the compound `COC(=O)c1ccccc1NC(=O)C1CCN(S(=O)(=O)c2cc(OC)ccc2OC)CC1`, the inhibition is 2.31% (inactive). As to `CC(=O)N1CSCC1C(=O)O` (stereo not drawn), the inhibition is 10.9% (inactive). To `CCOc1c(N2CCCCC2)c(=O)c1=O` belongs -3.4% (inactive); to `Cc1cc(N=CC2=C(O)CCCC2=O)no1`, 14.9% (inactive). On to `O=C(O)CN(Cc1ccco1)S(=O)(=O)c1ccc(F)cc1`, for which the inhibition was 6.5% (inactive). For the compound `Cn1c(=O)c2c(n(Cc3ccccc3)c1=O)NC(=O)C2CC(=O)N1CCc2ccccc2C1` (stereo not drawn), the inhibition is 4.22% (inactive). To `O=C(Nc1ccc2c(c1)OCO2)C1CC(c2c(F)cccc2Cl)=NO1` (stereo not drawn) belongs 9.79% (inactive); to `CSc1ccc(-c2c(C#N)c(N)nc3c2c(C)nn3-c2ccccc2)cc1`, 5.96% (inactive). As to `CSc1ccc(S(=O)(=O)Nc2cccc(F)c2)cc1`, the inhibition was -1.91% (inactive). Take `Cc1cc(C(F)(F)F)nn1-c1nc(-c2ccco2)cc(C(F)(F)F)n1`: the inhibition was -9.21% (inactive). Consider `COc1cc(Br)cc(/C=N/c2ncn[nH]2)c1O`, for which the inhibition was 10.2% (inactive). The same measure for `O=C(CSc1nnc(-c2ccco2)n1CC1CCCO1)c1ccccc1` (stereo not drawn): 10.9% (inactive). As for `COCCCn1c2nc3ccccc3nc2c2c(=O)n(Cc3ccc(Cl)cc3)c(C)nc21`, the inhibition is 7.46% (inactive). The same measure for `COc1ccc2occ(C(=O)c3ccc(N=C(C)N(C)C)cc3)c2c1`: -7.35% (inactive); for `CN1CCN(c2nc3c(c(=O)[nH]c(=O)n3C)n2Cc2cccc3ccccc23)CC1`: 14.6% (inactive); for `O=C(NCCCN1CCCCCC1)c1ccc(N2CCCC2=O)cc1`: 1.79% (inactive). To `c1ccc2cc(OCCN3CCCC3)ccc2c1` belongs -4.75% (inactive). In the case of `O=C1CCCC(O)=C1C=NCCc1ccccc1`, the inhibition is 33.4% (active).

Take `CC(C)=C(NC(=O)c1ccco1)C(=O)NCCc1nc2ccccc2[nH]1`: the inhibition is 9.21% (inactive).

Regarding `COCCCN1C(=O)c2ccc(C(=O)Nc3ccc(OC)cc3OC)cc2C1=O`, the inhibition was -4.08% (inactive). Turning to `CC1(C)CC(=O)C(C=NCCC2=CCCCC2)=C(O)C1`, the inhibition is 6.17% (inactive).

On to `CCOC(=O)N1CCN(CC(=O)c2ccc3c(c2)CCN3)CC1`, for which the inhibition is 10.3% (inactive). `Cc1nnc(NC2=NCCCCC2)o1`: the inhibition was -1.69% (inactive). The same measure for `CSc1nsc(SC)c1NC(=O)OC1CCCCC1`: 7.19% (inactive); for `CSCCC1NC2(C(=O)Nc3ccc(Cl)cc32)[C@@H]2C(=O)N(C3CCCC3)C(=O)[C@H]12` (stereo partly drawn): 17.3% (inactive); for `CCCCNC(=O)CSc1nccn1Cc1ccccc1`: -4.63% (inactive). For the compound `COc1ccc2c(c1)CCc1c(C(=O)N3CCc4ccccc4C3)noc1-2`, the inhibition is 35% (active). On to `O=C(Nc1ccc(S(=O)(=O)N2CCCC2)cc1Cl)C1=COCCO1`, for which the inhibition is -0.78% (inactive). `Cc1ccc(S(=O)(=O)N(C)CC(=O)NC2CCCC2)cc1`: the inhibition is 1.06% (inactive).

As for `COc1ccc(C2C(C#N)=C(N)Oc3n[nH]c(C)c32)cc1CN1CCN(c2ccc(F)cc2)CC1` (stereo not drawn), the inhibition is -3.59% (inactive). The same measure for `CCOC(=O)c1nnn(-c2nonc2OC)c1-c1ccccc1`: -2.37% (inactive).

As to `CC1CCCC(C)N1C(=O)CN1CCN(c2nc(-c3ccc(F)cc3)cs2)CC1` (stereo not drawn), the inhibition is -39.9% (inactive).

`CCCN1Cc2cccc(C(=O)NCc3ccccc3)c2C1=O`: the inhibition is -0.625% (inactive). With `COc1ccc2c(c1)CCc1c(C(=O)Nc3c(C)n(C)n(-c4ccccc4)c3=O)noc1-2`, the inhibition is 34.3% (active). As to `CCN(c1ccc2c(c1)OCO2)S(=O)(=O)c1cc(Br)cc2c1N(C(=O)C1CC1)CC2`, the inhibition is 2.07% (inactive). As to `COc1cccc(C2/C(=C(/O)c3ccncc3)C(=O)C(=O)N2CCCN(C)C)c1` (stereo not drawn), the inhibition was 6.68% (inactive).

In the case of `CC(=O)N1C(=O)C2(Nc3ccccc3N2)c2ccccc21`, the inhibition was -1.99% (inactive). For `CCc1nc(Nc2ccc3nccnc3c2)c2oc3ccccc3c2n1`, the inhibition was -2.89% (inactive). For `CCOC(=O)C1CCCN(C(=O)c2ccc(CS(=O)(=O)c3ccc(Br)cc3)o2)C1` (stereo not drawn), the inhibition was 7.41% (inactive).

Regarding `Cc1ccc2cc3cc(C(=O)N4CCCCCC4)oc3nc2c1`, the inhibition was 8.2% (inactive). Turning to `COc1ccc(-c2nc(CS(=O)CC(=O)N3CCc4ccccc4C3)c(C)o2)cc1` (stereo not drawn), the inhibition is 2.91% (inactive).

On to `COC(=O)c1cc(NC(=O)CN2CCC(C(N)=O)(N3CCCCC3)CC2)cc(C(=O)OC)c1`, for which the inhibition was -6.63% (inactive). In the case of `CCCNC(=O)Nc1ccccc1C(=O)Nc1ccc(OC)cc1`, the inhibition was 4.04% (inactive). As to `COc1ccc(N2C(=O)C3CCCN3C2c2cccc(OC)c2)cc1` (stereo not drawn), the inhibition was -5.7% (inactive).

As to `CC(C)C(=O)Nc1cccc(C(=O)Nc2ccc3c(c2)OCO3)c1`, the inhibition is 10.1% (inactive). The same measure for `COc1ccc(C)c2sc(=NC(=O)c3ccc(C#N)cc3)n(C)c12`: 1.85% (inactive). For the compound `COc1ccc(C2CC(c3ccccc3)Nc3ncnn32)cc1` (stereo not drawn), the inhibition was -0.07% (inactive). As to `NC(=O)C1(N2CCCCC2)CCN(C(=O)c2ccc(C#Cc3ccccc3)o2)CC1`, the inhibition is 11.6% (inactive).

Regarding `CCSC1=C(C#N)C(=O)n2c1cc1c2CCCC1`, the inhibition was 0.675% (inactive).

For the compound `COc1ccc(C(=O)n2nc(-c3ccc(Cl)cc3)nc2N)cc1OC`, the inhibition is 37.8% (active). The same measure for `COc1cc2[nH]c(=S)n(Cc3ccc(C)o3)c(=O)c2cc1OC`: -0.64% (inactive); for `CCN(CC)C(=O)C1CCC(C)(C(=O)O)C1(C)C` (stereo not drawn): 11.2% (inactive); for `COCCNc1nc(-n2nc(C)cc2C)nc2sc3c(c12)CCCC3`: -7.79% (inactive).

In the case of `COc1ccccc1C(=O)n1nc(-c2ccccc2)nc1N`, the inhibition is 7.93% (inactive). On to `CN(C(=O)c1ccccn1)c1nnc(-c2ccccn2)s1`, for which the inhibition was 10.6% (inactive). Regarding `CCC(=O)N1CCc2cc(S(=O)(=O)NC(C(=O)N3CCc4ccccc4C3)C(C)C)ccc21` (stereo not drawn), the inhibition is 4.46% (inactive). As for `O=C(CSc1nnc(-c2cccs2)n1Cc1ccco1)c1ccc2c(c1)OCO2`, the inhibition is 7.29% (inactive). Consider `Cn1c(CC(=O)Nc2ccccc2)nnc1SCC(=O)c1ccccc1`, for which the inhibition was -0.18% (inactive). As to `CN(Cc1ccccc1)C(=O)CCNC(=O)Cn1cnc2ccccc2c1=O`, the inhibition was -3.7% (inactive). In the case of `Fc1ccc(Br)cc1/C=N/n1cnnc1`, the inhibition was -0.86% (inactive). As to `NC(=O)c1ccccc1NC(=O)c1ccccc1F`, the inhibition was 1.67% (inactive). Regarding `Cc1nnc(SCC(=O)NCCOc2ccc(Cl)cc2)n1-c1ccccc1`, the inhibition was 6.24% (inactive). `COc1cccc2cc(C(C)N(CCCN3CCOCC3)C(=O)Nc3ccc(Cl)cc3)oc12` (stereo not drawn): the inhibition is 1.68% (inactive). Take `CN(c1nc2ccccc2n2c(-c3ccco3)nnc12)S(=O)(=O)c1ccccc1`: the inhibition was -5.29% (inactive). The same measure for `CCOC(=O)c1ccc(NC(=O)CS(=O)(=O)c2cn(CC)c3ccccc23)cc1`: 29.3% (active); for `CCOC(=O)N1CCN(C(=O)c2ccc(CN(c3ccc(C)c(C)c3)S(C)(=O)=O)cc2)CC1`: 11.3% (inactive); for `Cc1cccc(-n2c(O)c(C=Nc3ccccc3N)c(=O)[nH]c2=O)c1`: -2.9% (inactive). In the case of `CCOC(=O)c1ccc(NC(=O)CSc2ncccn2)cc1`, the inhibition was -1.62% (inactive). `NC(=O)CCCC1=NS(=O)(=O)c2ccccc2N1`: the inhibition was 4.5% (inactive). Take `O=C(CCCN1C(=O)CSc2ncccc21)N1CCN(c2cccc(C(F)(F)F)c2)CC1`: the inhibition was 1.22% (inactive). To `Cc1cc(C)c(C)c(S(=O)(=O)Nc2ccc(O)cc2)c1C` belongs -0.38% (inactive); to `CCCCCN(C(=O)NC(=O)Nc1ccccc1C)S(C)(=O)=O`, 3.6% (inactive). Take `COc1ccc(Cl)cc1NC(=O)C1CC(=O)N(c2ccc(F)cc2)C1` (stereo not drawn): the inhibition was 8.25% (inactive).

(Values after PubChem BioAssay AID581 (PCMD, 2007).)
